This is an account of results in PubChem BioAssay AID1508601 (ICCB-Longwood Screening Facility, Harvard Medical School, 2020).

The nature of assay [1]: nuclear p53 accumulation, HPV+ cells – imaging, p53-positive nuclei imaging, 24 h, 48 h (AID 1508601). The following applies: 24/48 h.
For assay [2], the target named is Cellular tumor antigen p53 (Homo sapiens) (UniProt P04637). The assay is described as above. The following applies: 24/48 h, stronger effect = higher value.
Where [3] appears, read: measured here: cell number at 24 h, Library stock concentration: 10 mM.
The mark [4] stands for this setting: measured here: cell number at 48 h, Library stock concentration: 10 mM.
The mark [5] stands for this setting: Library stock concentration: 10 mM.
The mark [6] stands for this setting: measured here: p53 positive nuclei at 24 h, Library stock concentration: 10 mM.
[7] abbreviates: measured here: cell number at 24 h, concentration not given here.
Setting [8] is: measured here: cell number at 48 h, concentration not given here.
[9] abbreviates: measured here: p53 positive nuclei at 24 h, concentration not given here.
Where [10] appears, read: measured here: cell number at 24 h, Library stock concentration: 46 uM.
Where [11] appears, read: measured here: cell number at 24 h, Library stock concentration: 278 uM.
[12] abbreviates: measured here: cell number at 24 h, Library stock concentration: 1.67 mM.
Setting [13] is: measured here: cell number at 48 h, Library stock concentration: 46 uM.
Where [14] appears, read: measured here: cell number at 48 h, Library stock concentration: 278 uM.
Where [15] appears, read: measured here: cell number at 48 h, Library stock concentration: 1.67 mM.
Setting [16] is: Library stock concentration: 46 uM.
Setting [17] is: Library stock concentration: 278 uM.
The mark [18] stands for this setting: Library stock concentration: 1.67 mM.
Setting [19] is: measured here: p53 positive nuclei at 24 h, Library stock concentration: 46 uM.
The mark [20] stands for this setting: measured here: p53 positive nuclei at 24 h, Library stock concentration: 278 uM.
[21] abbreviates: measured here: p53 positive nuclei at 24 h, Library stock concentration: 1.67 mM.

The structures appear in SMILES notation. Among all 5,700 compounds or so, about 85 (1%) were called active. Rule as the data show it: active = p53-positive nuclei above about 36% (passing the limit was not always enough); inactive = the rest. Many of the other results were omitted from the sample, so actives are more common in it than they were.

Cellular tumor antigen p53 (Homo sapiens), sequence (P04637 whole entry, looked up): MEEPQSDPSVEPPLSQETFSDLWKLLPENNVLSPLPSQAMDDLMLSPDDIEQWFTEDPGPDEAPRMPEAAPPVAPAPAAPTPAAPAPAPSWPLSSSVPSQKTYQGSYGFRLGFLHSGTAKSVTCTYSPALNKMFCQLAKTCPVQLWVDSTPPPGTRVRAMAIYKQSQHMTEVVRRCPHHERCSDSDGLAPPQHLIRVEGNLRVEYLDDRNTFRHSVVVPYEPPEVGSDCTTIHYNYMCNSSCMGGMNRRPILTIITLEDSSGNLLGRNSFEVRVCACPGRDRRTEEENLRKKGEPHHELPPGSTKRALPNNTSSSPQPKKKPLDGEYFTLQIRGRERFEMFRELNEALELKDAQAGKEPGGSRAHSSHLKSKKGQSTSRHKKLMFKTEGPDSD

As to `CCn1cnc2c(Nc3cccc(Cl)c3)nc(NC3CCCCC3N)nc21` (stereo unspecified), the nuclei count, normalised worked out at 108% in assay [1] (measured here: cell number at 24 h, Library stock concentration: 80 uM); 103% in assay [1] (measured here: cell number at 24 h, Library stock concentration: 400 uM); 91.4% in assay [1] (measured here: cell number at 24 h, Library stock concentration: 2 mM); 32.2% in assay [1] (setting [3]); 110% in assay [1] (measured here: cell number at 48 h, Library stock concentration: 80 uM); 104% in assay [1] (measured here: cell number at 48 h, Library stock concentration: 400 uM). Also, the nuclei count, normalised in assay [1] (measured here: cell number at 48 h, Library stock concentration: 2 mM) worked out at 98.2%; in assay [1] (setting [4]) it was 21.9%. Besides, the p53-positive nuclei, normalised in assay [2] (Library stock concentration: 80 uM) was -0.102% (inactive); in assay [2] (Library stock concentration: 400 uM) it was -0.0205% (inactive); in assay [2] (Library stock concentration: 2 mM), 0.0322% (inactive); in assay [2] (setting [5]), 61.8% (active); in assay [2] (measured here: p53 positive nuclei at 24 h, Library stock concentration: 80 uM) it was 0.0806%; in assay [2] (measured here: p53 positive nuclei at 24 h, Library stock concentration: 400 uM), 0.000598%. Moreover, the p53-positive nuclei, normalised in assay [2] (measured here: p53 positive nuclei at 24 h, Library stock concentration: 2 mM) is 0.126%; in assay [2] (setting [6]), 48.5%.
On to `CCCCCCCCCCCCCCCCOC[C@H](COP(=O)([O-])OCC[N+](C)(C)C)OC(C)=O`, for which the nuclei count, normalised in assay [1] (setting [7]) and in assay [1] (setting [8]) was 107% in each case. In addition, the figures for the p53-positive nuclei, normalised in assay [2] (concentration not given here) and in assay [2] (setting [9]) were -0.0025% (inactive) and -0.0227%, respectively.
In the case of `CCCCC/C=C\C/C=C\C/C=C\C/C=C\CCCC(=O)NC(CO)CO`, the nuclei count, normalised in assay [1] (setting [7]) was determined as 103%; in assay [1] (setting [8]) it was 109%. For the same compound, the p53-positive nuclei, normalised is 0.067% (inactive) in assay [2] (concentration not given here) and -0.135% in assay [2] (setting [9]).
For `CC1CN(Cc2ccc(F)cc2)CCN1C(=O)COc1ccc(Cl)cc1NC(N)=O` (stereo unspecified), the nuclei count, normalised was 113% in assay [1] (setting [10]); 111% in assay [1] (setting [11]); 113% in assay [1] (setting [12]); 116% in assay [1] (setting [3]); 112% in assay [1] (setting [13]); 110% in assay [1] (setting [14]). Further, the nuclei count, normalised in assay [1] (setting [15]) and in assay [1] (setting [4]) was 112% each time. Further, the p53-positive nuclei, normalised is -0.174% (inactive) in assay [2] (setting [16]); -0.135% (inactive) in assay [2] (setting [17]); -0.0557% (inactive) in assay [2] (setting [18]); -0.323% (inactive) in assay [2] (setting [5]); 0.0345% in assay [2] (setting [19]); -0.0826% in assay [2] (setting [20]). For the same compound, the p53-positive nuclei, normalised was -0.151% in assay [2] (setting [21]) and 0.0332% in assay [2] (setting [6]).
`COc1ccc2c3c([nH]c2c1)C(CC(C)C)N1C(=O)C(CCC(=O)OC(C)(C)C)NC(=O)C1C3` (stereo unspecified): the nuclei count, normalised was 116% in assay [1] (setting [10]); 114% in assay [1] (setting [11]); 116% in assay [1] (setting [12]); 118% in assay [1] (setting [3]); 111% in assay [1] (setting [13]); 106% in assay [1] (setting [14]). Also, the nuclei count, normalised worked out at 106% in assay [1] (setting [15]) and 108% in assay [1] (setting [4]). For the same compound, the p53-positive nuclei, normalised is -0.285% (inactive) in assay [2] (setting [16]); -0.0842% (inactive) in assay [2] (setting [17]); -0.358% (inactive) in assay [2] (setting [18]); -0.016% (inactive) in assay [2] (setting [5]); -0.0846% in assay [2] (setting [19]); 0.0359% in assay [2] (setting [20]). The p53-positive nuclei, normalised is -0.151% in assay [2] (setting [21]) and 0.0251% in assay [2] (setting [6]).
In the case of `NOCCC(N)C(=O)O` (stereo unspecified), the nuclei count, normalised worked out at 99.2% in assay [1] (measured here: cell number at 24 h, Library stock concentration: 500 nM); 103% in assay [1] (measured here: cell number at 24 h, Library stock concentration: 1.5 uM); 103% in assay [1] (measured here: cell number at 24 h, Library stock concentration: 4.6 uM); 107% in assay [1] (measured here: cell number at 24 h, Library stock concentration: 13.7 uM); 111% in assay [1] (measured here: cell number at 24 h, Library stock concentration: 41 uM); 113% in assay [1] (measured here: cell number at 24 h, Library stock concentration: 123 uM). Besides, the nuclei count, normalised in assay [1] (measured here: cell number at 24 h, Library stock concentration: 370 uM) stood at 115%; in assay [1] (measured here: cell number at 24 h, Library stock concentration: 1.111 mM) it was 106%; in assay [1] (measured here: cell number at 24 h, Library stock concentration: 3.333 mM), 110%; in assay [1] (setting [3]) it was 97.4%; in assay [1] (measured here: cell number at 48 h, Library stock concentration: 500 nM) it was 98.5%; in assay [1] (measured here: cell number at 48 h, Library stock concentration: 1.5 uM), 106%. Besides, the nuclei count, normalised in assay [1] (measured here: cell number at 48 h, Library stock concentration: 4.6 uM) came out at 104%; in assay [1] (measured here: cell number at 48 h, Library stock concentration: 13.7 uM), 112%; in assay [1] (measured here: cell number at 48 h, Library stock concentration: 41 uM), 113%; in assay [1] (measured here: cell number at 48 h, Library stock concentration: 123 uM), 115%; in assay [1] (measured here: cell number at 48 h, Library stock concentration: 370 uM) it was 114%; in assay [1] (measured here: cell number at 48 h, Library stock concentration: 1.111 mM) it was 108%. In addition, the nuclei count, normalised stood at 112% in assay [1] (measured here: cell number at 48 h, Library stock concentration: 3.333 mM) and 102% in assay [1] (setting [4]). For the same compound, the p53-positive nuclei, normalised in assay [2] (Library stock concentration: 500 nM) was -0.0211% (inactive); in assay [2] (Library stock concentration: 1.5 uM) it was -0.092% (inactive); in assay [2] (Library stock concentration: 4.6 uM) it was -0.0486% (inactive); in assay [2] (Library stock concentration: 13.7 uM), -0.0639% (inactive); in assay [2] (Library stock concentration: 41 uM), 0.121% (inactive); in assay [2] (Library stock concentration: 123 uM), -0.0786% (inactive). Further, the p53-positive nuclei, normalised is -0.0673% (inactive) in assay [2] (Library stock concentration: 370 uM); -0.0556% (inactive) in assay [2] (Library stock concentration: 1.111 mM); -0.0652% (inactive) in assay [2] (Library stock concentration: 3.333 mM); -0.0323% (inactive) in assay [2] (setting [5]); 0.111% in assay [2] (measured here: p53 positive nuclei at 24 h, Library stock concentration: 500 nM); -0.132% in assay [2] (measured here: p53 positive nuclei at 24 h, Library stock concentration: 1.5 uM). Besides, the p53-positive nuclei, normalised is -0.00649% in assay [2] (measured here: p53 positive nuclei at 24 h, Library stock concentration: 4.6 uM); -0.187% in assay [2] (measured here: p53 positive nuclei at 24 h, Library stock concentration: 13.7 uM); 0.0689% in assay [2] (measured here: p53 positive nuclei at 24 h, Library stock concentration: 41 uM); -0.0424% in assay [2] (measured here: p53 positive nuclei at 24 h, Library stock concentration: 123 uM); 0.0115% in assay [2] (measured here: p53 positive nuclei at 24 h, Library stock concentration: 370 uM); 0.0344% in assay [2] (measured here: p53 positive nuclei at 24 h, Library stock concentration: 1.111 mM). The p53-positive nuclei, normalised is -0.136% in assay [2] (measured here: p53 positive nuclei at 24 h, Library stock concentration: 3.333 mM) and -0.121% in assay [2] (setting [6]).
